This note sets out measurements from publication PMC5540273 (PLoS ONE, 2017).

Test systems include MAST1; MELK; MERTK; MET.
Conditions in all cases: concentration: 1 μM, replicates: in singlicate; n = 1
The test system of a further assay is T1, MEK1.
T1 construct: gene MAP2K1

Another assay relates to T2, MEK2.
T2 construct: gene MAP2K2

The next assay relates to T3, MEK3.
T3 construct: gene MAP2K3

In a further assay the test system is T4, MEK4.
T4 construct: gene MAP2K4

A further assay deals with T5, MEK5.
T5 construct: gene MAP2K5

For another assay, the system named is T6, MEK6.
T6 construct: gene MAP2K6
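Note: KINOMEscan kinase panel screen.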

Regarding `CS(=O)(=O)CCNCc1nc(-c2ccc3ncnc(Nc4ccc(OCc5ccccc5)c(Cl)c4)c3c2)cs1.Cl` [GW582764], the “%Inh” value in the assay on MAST1 is 43%; in the assay with MEK1, 0%; in the assay with MEK2 it was 0%; with MEK3, 0%; with MEK4 it was 16%; in the assay on MEK5 it was 84%. For the same compound, the “%Inh” value was determined as 0% in the assay on MEK6, 0% in the assay with MELK, 9% in the assay on MERTK and 0% in the assay with MET.
Consider `CNCc1ccc2nc(NC(=O)c3ccc(C(C)(C)C)cc3)cn2c1`, for which the “%Inh” value in the assay with MAST1 worked out at 50%; with MEK1, 32%; in the assay with MEK2, 27%; in the assay with MEK3, 8%; in the assay on MEK4, 30%; with MEK5, 34%. Also, the “%Inh” value came out at 11% in the assay on MEK6, 0% with MELK, 5% in the assay with MERTK and 6% with MET.
As for `NS(=O)(=O)c1cccc(N/C=C2\C(=O)Nc3ccc(S(=O)(=O)Cc4c(Cl)cccc4Cl)cc32)c1` [GSK398099], the “%Inh” value in the assay with MAST1 came out at 0%; with MEK1, 0%; in the assay with MEK2, 0%; with MEK3, 1%; in the assay with MEK4, 23%; in the assay on MEK5, 14%. Besides, the “%Inh” value in the assay with MEK6 turned out to be 0%; with MELK, 0%; with MERTK, 0%; with MET, 23%.
Turning to `Cc1ccc(NC(=O)c2ccc(Cl)cc2)cc1-c1ccc(C(=O)Nc2ccncc2)cc1` [GSK1398467], the “%Inh” value in the assay with MAST1 was found to be 0%; in the assay on MEK1 it was 0%; in the assay with MEK2 it was 0%; in the assay on MEK3, 0%; in the assay with MEK4 it was 3%; in the assay with MEK5 it was 0%. Also, the “%Inh” value with MEK6 is listed as 0%; in the assay on MELK, 0%; with MERTK, 18%; in the assay on MET, 0%.
With `Cc1ccccc1-c1cc(-c2c[nH]nc2-c2ccccn2)ccn1` [GW680061], the “%Inh” value in the assay on MAST1 came to 6%; in the assay with MEK1 it was 0%; with MEK2, 0%; in the assay on MEK3, 0%; with MEK4 it was 4%; with MEK5, 5%. Moreover, the “%Inh” value amounted to 0% in the assay on MEK6, 0% in the assay on MELK, 16% with MERTK and 0% in the assay on MET.
For the compound `O=C(Nc1n[nH]c2nc(-c3cccs3)c(Br)cc12)C1CC1` [SB-735297], the “%Inh” value came out at 26% with MAST1; 0% with MEK1; 0% with MEK2; 34% in the assay on MEK3; 99.3% in the assay on MEK4; 68% with MEK5. The “%Inh” value was 0% with MEK6, 15% in the assay with MELK, 15% with MERTK and 0% in the assay on MET.
For the compound `COc1cccc(NC(=O)Nc2ccc(C)c(-c3ccc(C(=O)Nc4ccncc4)cc3)c2)c1` [GSK1398474], the “%Inh” value in the assay on MAST1 is 0%; in the assay with MEK1, 0%; in the assay on MEK2, 0%; in the assay with MEK3, 0%; with MEK4, 42%; in the assay with MEK5, 8%. The “%Inh” value with MEK6 is listed as 0%; with MELK, 0%; in the assay with MERTK, 35%; with MET it was 16%.
As to `COc1cccc(C2=C(Nc3cc(Cl)c(O)c(Cl)c3)C(=O)NC2=O)c1` [SB-390767], the “%Inh” value with MAST1 is reported as 1%; in the assay on MEK1, 0%; with MEK2 it was 0%; with MEK3, 0%; in the assay on MEK4 it was 0%; with MEK5, 17%. Moreover, the “%Inh” value with MEK6 worked out at 0%; in the assay on MELK, 17%; in the assay on MERTK, 0%; in the assay on MET, 0%.
Regarding `COC(=O)c1cccc(NC(=O)NC2CCN(c3ccnc(Nc4ccc(F)cc4)n3)C2)c1` (centres unmarked) [GSK1379725], the “%Inh” value is 0% in the assay on MAST1; 0% in the assay with MEK1; 0% in the assay with MEK2; 0% with MEK3; 36% in the assay on MEK4; 12% in the assay with MEK5. The “%Inh” value is given as 0% in the assay on MEK6, 0% with MELK, 2% in the assay on MERTK and 0% with MET.
For `Cc1ccc(NC(=O)Nc2ccccc2)cc1-c1ccc(C(=O)Nc2ccncc2)cc1` [GSK1398471], the “%Inh” value with MAST1 was determined as 0%; in the assay on MEK1 it was 0%; in the assay with MEK2 it was 0%; in the assay on MEK3, 0%; in the assay with MEK4, 23%; in the assay on MEK5, 4%. For the same compound, the “%Inh” value in the assay with MEK6 worked out at 8%; in the assay with MELK, 11%; in the assay with MERTK it was 40%; in the assay on MET, 4%.
For the compound `CNc1cc(-c2ccc3c(N)n[nH]c3c2)nc(N)n1` [GSK2224810], the “%Inh” value in the assay on MAST1 amounted to 18%; in the assay on MEK1, 2%; in the assay on MEK2, 0%; in the assay on MEK3, 0%; with MEK4, 18%; with MEK5 it was 37%. Further, the “%Inh” value was found to be 14% in the assay on MEK6, 48% with MELK, 31% in the assay with MERTK and 0% in the assay with MET.
As for `CCn1c(-c2c(N)noc2C)nc2cnccc21` [SB-737856], the “%Inh” value in the assay on MAST1 is listed as 0%; in the assay on MEK1, 0%; in the assay on MEK2, 2%; in the assay on MEK3 it was 0%; in the assay on MEK4 it was 0%; in the assay on MEK5, 32%. Also, the “%Inh” value in the assay with MEK6 worked out at 70%; in the assay with MELK, 0%; in the assay on MERTK, 1%; with MET, 0%.
For `CCCCc1nn2ncccc2c1-c1ccnc(NC2CC2)n1` [GW684374], the “%Inh” value with MAST1 was found to be 0%; with MEK1 it was 0%; in the assay on MEK2, 0%; with MEK3, 8%; with MEK4 it was 7%; with MEK5, 9%. Also, the “%Inh” value was found to be 10% with MEK6, 15% in the assay with MELK, 5% in the assay on MERTK and 0% in the assay with MET.
As for `CSc1ccc(-c2nc3n(c2-c2ccncc2)CCC3)cc1` [SKF-105561], the “%Inh” value with MAST1 worked out at 16%; in the assay with MEK1, 1%; in the assay on MEK2 it was 25%; in the assay on MEK3, 18%; in the assay with MEK4, 0%; in the assay with MEK5, 22%. Further, the “%Inh” value in the assay on MEK6 was 0%; in the assay with MELK it was 18%; with MERTK, 0%; with MET, 0%.
As for `Cc1c(Cn2c(C)c(C)n3c(=O)cc(N4CCOCC4)nc23)cccc1C(F)(F)F` [GSK2328680], the “%Inh” value in the assay with MAST1, with MEK1, with MEK2, with MEK3, in the assay on MEK4 and with MEK5 was 0% throughout. Further, the “%Inh” value in the assay on MEK6 is 0%; with MELK, 1%; in the assay on MERTK it was 0%; in the assay on MET, 0%.
As to `CC(C)c1cc(-c2ccc3c(N)n[nH]c3c2)nc(N)n1` [GSK2250882], the “%Inh” value in the assay with MAST1 is given as 0%; with MEK1, 0%; in the assay with MEK2 it was 0%; in the assay on MEK3, 0%; in the assay with MEK4 it was 8%; in the assay with MEK5, 29%. Also, the “%Inh” value with MEK6 is recorded as 5%; in the assay with MELK, 15%; in the assay on MERTK it was 21%; in the assay with MET it was 0%.
As for `CS(=O)(=O)CCNCc1nc(-c2ccc3ncnc(Nc4ccc5c(cnn5Cc5ccccc5)c4)c3c2)cs1.Cl.Cl` [GW569716], the “%Inh” value in the assay with MAST1 amounted to 32%; with MEK1, 0%; in the assay on MEK2 it was 0%; in the assay on MEK3 it was 0%; in the assay on MEK4, 0%; in the assay with MEK5, 99.6%. The “%Inh” value with MEK6, in the assay on MELK, with MERTK and in the assay with MET was 0% each time.
